Our source for the Potency values is PubChem BioAssay (NCATS).

Molecules are shown by their SMILES. Results filed as inconclusive are left out. The source made the active and inactive calls. Calls come from the whole dose curve; as a rule, active = well fitted curve in the direction sought with a large enough effect; inconclusive = small, poorly fitted or top-dose-only effect, or another doubt; inactive = no such curve, though single readings can be large; an effect the other way counts as inactive or inconclusive. Where a SMILES comes first, the peptide text is derived from it.

Test [1] can be described thus: NS1 protein of Zika virus - qHTS assay to identify small molecule inhibitors in human HEK 293 cells (AID 1347053). Note: series mostly up to about 46 µM; nearly all actives have a fitted effect of over 55% in size. A digest of the protocol:
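HEK 293; 20 h pre-culture, 37 C/5% CO2; cpd 1 h pre-infection; ZIKV MR766, MOI = 0.5, 24 h, 37 C; TR-FRET NS1 readout (two anti-NS1 Abs); norm. to no-virus vs infected.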

A short description of test [2]: qHTS of pediatric cancer cell lines to identify multiple opportunities for drug repurposing: Primary screen for TC32 cells (AID 1347089). Note: nearly all actives have a fitted effect of over 60% in size. Note: potency is the fitted concentration of half-maximal effect. An outline of the steps:
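TC32 cells, 500-1,000/well in growth medium, compound-treated 48 h at 37 °C; viability from CellTiter-Glo luminescence. Primary screen: MIPE 11-point (0.78 nM–46 µM final), NPC 8-point (0.59 nM–46 µM final); confirmatory at 11-point dilutions.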
Background: Quantitative high-throughput screening tests each substance at several concentrations.

Test [3] in a line: qHTS of pediatric cancer cell lines to identify multiple opportunities for drug repurposing: Primary screen for DAOY cells (AID 1347090). Note: nearly all actives have a fitted effect of over 55% in size. Note: potency is the fitted concentration of half-maximal effect. A digest of the protocol:
(§1)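 Eight- or eleven-point concentration series, 48 h treatment at 37 degrees C in growth media; readout CellTiter-Glo luminescence. Potency and efficacy were taken from the concentration-response curves.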

The nature of test [4]: qHTS of pediatric cancer cell lines to identify multiple opportunities for drug repurposing: Primary screen for SJ-GBM2 cells (AID 1347091). Note: potency is the fitted concentration of half-maximal effect. An outline of the steps: as §1
Test [5] can be described thus: qHTS of pediatric cancer cell lines to identify multiple opportunities for drug repurposing: Primary screen for A673 cells (AID 1347092). Note: nearly all actives have a fitted effect of over 45% in size. Note: potency is the fitted concentration of half-maximal effect. An outline of the steps:
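A673 cells (500-1,000 cells/well) were treated 48 hours at 37 degrees C with compounds at 11-point (0.78 nM to 46 µM) or 8-point (0.59 nM to 46 µM) dilutions. Viability read by CellTiter-Glo luminescence; concentration-response curves fitted.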

Test [6] in a line: qHTS of pediatric cancer cell lines to identify multiple opportunities for drug repurposing: Primary screen for SK-N-MC cells (AID 1347093). Note: potency is the fitted concentration of half-maximal effect. An outline of the steps: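 Metabolically active cells were quantified by ATP-dependent luminescence (CellTiter-Glo, 15 min at room temperature) following 48 h treatment. Cells had been plated at 500-1,000 per well and settled for 5 h beforehand.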

Test [7] is described as follows: qHTS of pediatric cancer cell lines to identify multiple opportunities for drug repurposing: Primary screen for BT-37 cells (AID 1347094). Note: potency is the fitted concentration of half-maximal effect. An outline of the steps: (§2)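 Readout: CellTiter-Glo luminescence, 48 h treatment. Controls DMSO (neutral) and bortezomib 2.3 µM final (positive). Potency and efficacy taken from primary-screen concentration-response curves.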
Test [8] in a line: qHTS of pediatric cancer cell lines to identify multiple opportunities for drug repurposing: Primary screen for NB-EBc1 cells (AID 1347095). Note: potency is the fitted concentration of half-maximal effect. A digest of the protocol: as §2
A short description of test [9]: qHTS of pediatric cancer cell lines to identify multiple opportunities for drug repurposing: Primary screen for U-2 OS cells (AID 1347096). Note: nearly all actives have a fitted effect of over 50% in size. Note: potency is the fitted concentration of half-maximal effect. An outline of the steps: (§3)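 Cells (500-1,000/well) in growth media were settled 5 h at 37 degrees C, then given compounds for 48 h. Viability was read as CellTiter-Glo luminescence. Primary runs used MIPE at 11 points (0.78 nM-46 µM) and NPC at 8 points (0.59 nM-46 µM); follow-ups used 11 points.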

A short description of test [10]: qHTS of pediatric cancer cell lines to identify multiple opportunities for drug repurposing: Primary screen for Saos-2 cells (AID 1347097). Note: nearly all actives have a fitted effect of over 40% in size. Note: potency is the fitted concentration of half-maximal effect. A digest of the protocol: as §2
The nature of test [11]: qHTS of pediatric cancer cell lines to identify multiple opportunities for drug repurposing: Primary screen for SK-N-SH cells (AID 1347098). Note: nearly all actives have a fitted effect of over 65% in size. Note: potency is the fitted concentration of half-maximal effect. An outline of the steps: (§4)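 Cells (500-1,000/well) rested 5 h, then received compounds for 48 h; metabolically active cells were measured by CellTiter-Glo luminescence. Final concentrations spanned up to 46 µM (MIPE, 11-point) or 0.59 nM-46 µM (NPC, 8-point) in primary screens, 11-point in follow-ups.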

A short description of test [12]: qHTS of pediatric cancer cell lines to identify multiple opportunities for drug repurposing: Primary screen for NB1643 cells (AID 1347099). Note: nearly all actives have a fitted effect of over 50% in size. Note: potency is the fitted concentration of half-maximal effect. An outline of the steps:
as §2

A short description of test [13]: qHTS of pediatric cancer cell lines to identify multiple opportunities for drug repurposing: Primary screen for LAN-5 cells (AID 1347100). Note: potency is the fitted concentration of half-maximal effect. An outline of the steps:
as §3

A short description of test [14]: qHTS of pediatric cancer cell lines to identify multiple opportunities for drug repurposing: Primary screen for BT-12 cells (AID 1347101). Note: nearly all actives have a fitted effect of over 25% in size. Note: potency is the fitted concentration of half-maximal effect. A digest of the protocol:
as §4

Test [15] is described as follows: qHTS of pediatric cancer cell lines to identify multiple opportunities for drug repurposing: Primary screen for Rh18 cells (AID 1347102). Note: nearly all actives have a fitted effect of over 65% in size. Note: potency is the fitted concentration of half-maximal effect. A digest of the protocol: as §3
The nature of test [16]: qHTS of pediatric cancer cell lines to identify multiple opportunities for drug repurposing: Primary screen for OHS-50 cells (AID 1347103). Note: nearly all actives have a fitted effect of over 40% in size. Note: potency is the fitted concentration of half-maximal effect. An outline of the steps: as §4

`O=C(CCCl)NCCc1ccccc1`: the Potency result in test [1], in test [2], in test [3], in test [4], in test [5] and in test [6] was “inactive” in each case. Moreover, the Potency result in test [7], in [8], in [9], in [10], in [11] and in test [12] was “inactive” throughout. Besides, the Potency entry in [13], in test [14], in test [15] and in test [16] was “inactive” in each case.

`CO/N=C(/C(=O)N[C@@H]1C(=O)N2C(C(=O)OCOC(=O)C(C)(C)C)=C(C)CS[C@H]12)c1csc(N)n1`: the Potency result in test [1], in [2], in [3], in test [4], in [5] and in [7] was “inactive” in each case. In addition, the Potency result in test [8], in test [9], in test [10], in [11], in test [12] and in test [13] was “inactive” throughout. In addition, the Potency entry in test [14], in [15] and in test [16] was “inactive” throughout. The Potency in test [6] is 26.6 µM (active).

As for `CC(=O)N[C@@H](CCC(N)=O)C(=O)O`, the Potency result in test [1], in [2], in [3], in test [4], in test [5] and in [6] was “inactive” in each case. For the same compound, the Potency entry in test [7], in test [8], in test [9], in test [10], in test [11] and in [12] was “inactive” throughout. The Potency result in test [13], in [14], in [15] and in test [16] was “inactive” in each case.

As to `Cc1cc2nc3ccc(=[N+](C)C)cc-3sc2cc1N`, the Potency entry in test [1] is “inactive”. The Potency was 2.97 µM (active) in test [2]; 13.3 µM (active) in test [3]; 21.1 µM (active) in test [4]; 10.6 µM (active) in [5]; 1.33 µM (active) in [6]; 17.4 µM (active) in test [7]. Further, the Potency in test [8] was 10.6 µM (active); in test [9], 21.1 µM (active); in test [10], 2.99 µM (active); in test [11] it was 10.9 µM (active); in test [12], 5.96 µM (active); in test [13], 1.33 µM (active). Besides, the Potency in test [14] was 15.5 µM (active); in test [15] it was 2.99 µM (active); in [16], 3.89 µM (active).

For the compound `OC[C@]1(O)OC[C@@H](O)[C@H](O)[C@@H]1O`, the Potency result in test [1], in test [2], in test [3], in [4], in test [5] and in test [6] was “inactive” each time. The Potency result in test [7], in test [8], in [9], in test [10], in [11] and in [12] was “inactive” throughout. For the same compound, the Potency result in test [13], in [14], in test [15] and in [16] was “inactive” throughout.

Regarding `[O-][n+]1cccc(/C(Cl)=N/OC[C@@H](O)CN2CCCCC2)c1`, the Potency result in test [1], in test [2], in test [3], in test [4], in test [5] and in test [6] was “inactive” throughout. In addition, the Potency entry in test [7], in test [8], in test [9], in [10], in test [11] and in [12] was “inactive” each time. The Potency entry in [13], in test [14], in test [15] and in [16] was “inactive” throughout.

Take `C/C(=C1\CCOC(=O)S1)N(C=O)Cc1cnc(C)nc1N`: the Potency result in test [1], in test [2], in test [3], in test [4], in [5] and in [6] was “inactive” each time. The Potency result in test [7], in [8], in test [9], in [10], in test [11] and in [12] was “inactive” in each case. In addition, the Potency entry in test [13], in test [14], in test [15] and in test [16] was “inactive” in each case.

In the case of `O=C(OCC1(COC(=O)c2cccnc2)CCCC(COC(=O)c2cccnc2)(COC(=O)c2cccnc2)C1O)c1cccnc1`, the Potency result in test [1], in [2], in test [3], in test [4], in [5] and in test [6] was “inactive” throughout. The Potency result in test [7], in [8], in test [9], in [10], in test [11] and in [12] was “inactive” in each case. Moreover, the Potency entry in test [13], in test [14], in test [15] and in test [16] was “inactive” in each case.

Consider `O=C(O)C1CCC1`, for which the Potency result in test [1], in test [2], in [3], in [4], in test [5] and in test [6] was “inactive” each time. Also, the Potency entry in [7], in test [8], in test [9], in test [10], in [11] and in test [12] was “inactive” each time. In addition, the Potency result in [13], in test [14], in [15] and in [16] was “inactive” each time.

As to `CCCCOC(=O)CCCCCCCCC(=O)OCCCC`, the Potency entry in test [1], in [2], in test [3], in test [4], in [5] and in test [6] was “inactive” throughout. The Potency result in test [7], in test [8], in [9], in [10], in [11] and in [12] was “inactive” throughout. The Potency result in test [13], in [14], in [15] and in test [16] was “inactive” in each case.

Regarding `CC(=O)N[C@@H](CO)C(=O)N[C@@H](CC(=O)O)C(=O)N[C@@H](CCCCN)C(=O)N1CCC[C@H]1C(=O)O` (Ac-SDKP-OH), the Potency result in [1], in test [2], in [3], in [4], in [5] and in test [6] was “inactive” throughout. The Potency entry in test [7], in test [8], in test [9], in test [10], in [11] and in test [12] was “inactive” in each case. The Potency entry in [13], in test [14], in [15] and in test [16] was “inactive” in each case.

As for `C[N+]1(CC2COC(c3ccccc3)(c3ccccc3)O2)CCCCC1` (stereo not given), the Potency entry in test [1], in test [2], in [3], in test [4], in [5] and in test [6] was “inactive” in each case. For the same compound, the Potency result in test [7], in test [8], in test [9], in test [10], in [11] and in test [12] was “inactive” each time. The Potency entry in [13], in test [14], in [15] and in [16] was “inactive” throughout.

In the case of `O=C1c2ccccc2CCc2ccccc21`, the Potency entry in test [1], in [2], in [3], in test [4], in test [5] and in [6] was “inactive” throughout. Moreover, the Potency entry in [7], in [8], in test [9], in test [10], in test [11] and in test [12] was “inactive” throughout. In addition, the Potency entry in test [13], in [14], in test [15] and in test [16] was “inactive” throughout.

Consider `COc1c(N2C[C@@H]3CCCN[C@@H]3C2)c(F)cc2c(=O)c(C(=O)O)cn(C3CC3)c12`, for which the Potency result in test [1], in test [2], in test [3], in [4], in [5] and in [6] was “inactive” in each case. Further, the Potency result in test [7], in test [8], in test [9], in test [10], in test [11] and in test [12] was “inactive” in each case. Also, the Potency entry in test [13], in test [14], in test [15] and in [16] was “inactive” each time.

Turning to `CC1c2ccccc2CN1NC(=O)c1ccc(Cl)c(S(N)(=O)=O)c1` (stereo not given), the Potency result in test [1], in test [2], in test [3], in [4], in test [5] and in test [6] was “inactive” each time. For the same compound, the Potency result in [7], in [8], in [9], in test [10], in test [11] and in test [12] was “inactive” each time. For the same compound, the Potency entry in test [13], in test [14], in [15] and in test [16] was “inactive” each time.
